Test results: PubChem BioAssay AID720647 (Broad Institute, 2013)
Hit rate of the full screen: of about 380,000 compounds, about 1,300 (0.34%) were called active.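 The calls were made as follows: active = drop in luminescence signal, shown as inhibition above about 50% in the replicate tests (limit read from the data, passing the limit was not always enough); inconclusive = probably only some replicates passing the limit; inactive = the rest.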 Only a selection was taken, and actives are over-represented in it overall.

What follows are compounds tested on Drosophila bursicon receptor LGR2 (rickets) (assay: LGR2 cAMP reporter signal reduction – cell-based, HEK293, CRE-luciferase reporter, bursicon stimulation, primary screen (AID 720647;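 also: agonist challenge used bursicon conditioned medium at about half maximal strength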)). Conditions: bursicon-stimulated, 4 h, at 9.99 µM, hits give high values.

inhibition, inactive:
CS(=O)(=O)N1[C@H](C#N)[C@H](c2ccc(C#CC3CCCC3)cc2)[C@H]1CO -37.6%, C[C@@H]1CN([C@@H](C)CO)C(=O)c2cc(C3=CCCC3)cnc2O[C@H]1CN(C)C(=O)c1ccccn1 -11.6%, COc1ccccc1C#Cc1ccc([C@H]2[C@@H](C#N)N(C(=O)C3CCCCC3)[C@@H]2CO)cc1 18.3%, COC(=O)c1cc(NC2c3ccccc3C(=O)N2c2ccc(Cl)cn2)cc(C(=O)OC)c1 (centres undefined) -4.93%, O=C(Nc1ccccc1)N1CCCCN2[C@H](CO)[C@@H](c3ccc(-c4ccccc4F)cc3)[C@H]2C1 17.4%, O=C(Nc1ccccc1F)N1CC(=O)N2[C@H](C1)[C@H](c1ccc(C#Cc3ccc(F)cc3)cc1)[C@@H]2CO 5.08%, CC(C)NC(=O)N(C)C[C@H]1OCCCC[C@H](C)Oc2ccc(NC(=O)CCC(F)(F)F)cc2C(=O)N([C@H](C)CO)C[C@H]1C 1.7%, CN1C(=O)c2cc(NC(=O)C3CC3)ccc2OC[C@H]2O[C@H](CC(=O)O)CC[C@H]21 -1.87%, CO[C@H]1CN(C)C(=O)c2cc(NC(=O)Nc3ccc4c(c3)OCO4)ccc2OC[C@@H](C)NC[C@@H]1C -36.2%, Nc1nc2c(Br)ccc(Br)c2cc1C(=O)NCCc1ccccc1 -7.19%, C[C@@H]1CN([C@H](C)CO)C(=O)c2cc(NC(=O)CCCCCC(=O)Nc3ccccc3N)ccc2O[C@H]1CN(C)Cc1ccncc1 -8.39%, O=C(CCc1ccccc1F)N1CCN(c2ccccc2)CC1 -17%, O=C(C[C@H]1C=C[C@H](NC(=O)CC2CC2)[C@@H](CO)O1)NCc1ccccc1 -1.04%, O=S(=O)(Cc1noc(-c2ccc(OC(F)(F)F)cc2)n1)c1ccc(F)cc1 -18.2%, COc1ccc(S(=O)(=O)N(C)C[C@H]2OCCCC[C@H](C)Oc3ccc(NC(=O)Nc4ccc5c(c4)OCO5)cc3C(=O)N([C@@H](C)CO)C[C@@H]2C)cc1 21.6%, C[C@H](CO)N1C[C@H](C)[C@@H](CN(C)S(=O)(=O)c2ccc(F)cc2)OCCCC[C@H](C)Oc2ccc(NC(=O)CCCN(C)C)cc2C1=O -10.7%, COc1ccc(S(=O)(=O)N[C@H]2C=C[C@@H](CC(=O)O)O[C@@H]2CO)cc1 14.6%, N#C[C@@H]1[C@@H](c2ccc(C#Cc3cccc(F)c3)cc2)[C@@H](CO)N1C(=O)C1CCC1 -19.3%, COc1ccc(-c2cn(CC[C@H]3CC[C@@H](N)[C@H](CO)O3)nn2)cc1 -5.75%, C[C@H]1CN([C@@H](C)CO)C(=O)c2cc(-c3ccncc3)cnc2O[C@H]1CN(C)C(=O)c1cccc(F)c1 -3.95%, O=C(O)CC(CC(=O)N1CCOCC1)c1ccccc1 (centres undefined) 7.83%, C[C@@H]1CCCCO[C@@H](CN(C)C)[C@@H](C)CN([C@H](C)CO)C(=O)c2cc(N(C)C)ccc2O1 -6.42%, N#C[C@H]1[C@H](c2ccc(C#Cc3ccc(F)cc3)cc2)[C@@H](CO)N1C(=O)C1CCCC1 16.6%, COc1cccc(CNCc2ccc3c(c2)OCO3)c1 -10.4%, C[C@H](CO)N1C[C@H](C)[C@H](CN(C)Cc2ccncc2)Oc2ccc(NC(=O)C3CCCCC3)cc2CC1=O 10.2%, CCCNC(=O)N1[C@H](C#N)[C@@H](c2ccccc2C2=CCCCC2)[C@@H]1CO 8.2%, CCCC(=O)N1CCC2(CC1)CN(C(=O)C1CCCCC1)[C@@H](CO)c1[nH]c3cc(OC)ccc3c12 -2.6%, COc1ccc(-c2cn(CC[C@@H]3CC[C@@H](NC(=O)CCN4CCCCC4)[C@@H](CO)O3)nn2)cc1 -11.8%, C[C@H](CO)N1C[C@H](C)[C@@H](CN(C)Cc2ccccc2)OCCCC[C@H](C)Oc2ccc(NC(=O)Cc3ccccc3)cc2C1=O 3.25%, C=CC[n+]1c(-c2ccc(C)cc2)csc1NNC(=O)Nc1ccccc1 6.29%, CCC(=O)N1CC[C@H]2[C@@H]1c1cc(-c3ccc(C#N)cc3)ccc1N(C)[C@H]2CO -10.9%, O=C(N[C@H]1CC[C@@H](CCNS(=O)(=O)c2ccc(F)cc2)O[C@@H]1CO)c1ccccn1 11.4%, Cc1nc(N2[C@H](CO)[C@H](c3ccccc3)[C@H]2CNCC2CCCCC2)sc1C -6.28%, CCn1cc(/C=C(\NC(=O)c2ccc(C)cc2)C(=O)NCCN2CCOCC2)c2ccccc21 -9.89%, COc1ccc(NC(=O)Nc2ccc3c(c2)[C@@H]2C[C@@H](CC(=O)NCc4ccncc4)O[C@@H](CO)[C@@H]2O3)cc1 6.93%, N[C@@H](Cc1ccccc1)C(=O)N1CCOCC1 -3.78%, CCOC(=O)C1=C(c2ccccc2)NC(=O)NC1c1cc(OC)c(OC)cc1OC (centres undefined) 8.83%, C[C@@H]1CCCCO[C@H](CN(C)S(=O)(=O)c2cn(C)cn2)[C@H](C)CN([C@H](C)CO)C(=O)c2cc(N(C)C)ccc2O1 10.5%, CCCC#Cc1cnc2c(c1)C(=O)N([C@H](C)CO)C[C@H](C)[C@@H](CN(C)S(=O)(=O)c1ccccc1)O2 -10.8%, C[C@H]1CN([C@@H](C)CO)C(=O)c2ccccc2-c2ccccc2CO[C@H]1CN(C)S(=O)(=O)c1cccc(C#N)c1 -1.55%, C[C@H](NC(=O)C[C@@H]1CC[C@@H]2[C@H](COC[C@@H](O)CN2Cc2cc(F)ccc2F)O1)c1ccccc1 4.84%, CCCNC(=O)[C@H]1[C@H](CO)[C@H]2Cn3c(ccc(-c4cccc(F)c4)c3=O)[C@@H]1N2C(=O)CC 4.62%, Cc1noc(C)c1NC(=O)Nc1ccc2c(c1)C(=O)N([C@@H](C)CO)C[C@@H](C)[C@H](CN(C)Cc1ccc(C(F)(F)F)cc1)O2 -7.29%, N#C[C@@H]1[C@@H](c2ccc(C3=CCCCC3)cc2)[C@@H](CO)N1C(=O)c1cccc(F)c1 7.91%, O=C(NCc1ccc2c(c1)OCO2)c1sccc1Br -10.3%, CCOC(=O)C(=O)C1C(=O)Nc2ccccc21 (centres undefined) -14.6%, C[C@@H]1CN([C@@H](C)CO)S(=O)(=O)c2ccc(-c3ccc(C#N)cc3)cc2O[C@H]1CN(C)Cc1ccccn1 12.2%, CC(C)NC(=O)N(C)C[C@@H]1OCCCC[C@@H](C)Oc2ccc(NC(=O)CCCN(C)C)cc2C(=O)N([C@@H](C)CO)C[C@@H]1C 0.91%, C[C@@H]1CCCCO[C@H](CN(C)CC2CC2)[C@@H](C)CN([C@H](C)CO)C(=O)c2cc(NC(=O)Cc3ccccc3)ccc2O1 2.52%, O=C(CCCc1ccccc1)NCc1ccccc1 -36.7%, Cc1noc(C)c1S(=O)(=O)N(C)C[C@@H]1OCCCC[C@@H](C)Oc2ccc(NC(=O)c3ccccc3)cc2C(=O)N([C@@H](C)CO)C[C@@H]1C 12.5%, COCC(=O)N1CCCCN2[C@H](CO)[C@H](c3ccc(C#Cc4ccc(OC)cc4)cc3)[C@H]2C1 -13.1%, C[C@H]1CCCCO[C@H](CN(C)C(=O)Nc2ccccc2)[C@@H](C)CN([C@@H](C)CO)C(=O)c2cc(NC(=O)CCC(F)(F)F)ccc2O1 8.75%, COc1cccc(C2SCC(=O)N2c2cccc(C)c2)c1OC (centres undefined) 7.83%, Cc1nc(NC(=O)c2ccc3c(c2)OCCO3)ccc1Br -47%, Cc1cc(C(=O)CSc2nc(N)cc(=O)[nH]2)c(C)n1-c1cccc(F)c1 1.57%, CCC(=O)N1CCC2(CC1)CN(S(C)(=O)=O)[C@@H](CO)c1c2c2ccc(OC)cc2n1C -17.4%, COCC(=O)Nc1ccc2c(c1)OC[C@H](C)N(C(=O)c1cnccn1)C[C@@H](C)[C@@H](OC)CN(C)C2=O 10.6%, CN1c2ccc(Br)cc2[C@@H]2[C@@H](CCN2C(=O)C2CCCC2)[C@H]1CO 1.06%

inhibition, active:
Cc1cc(C(=O)COC(=O)C2CC2)c(C)n1-c1ccc(F)cc1 81.6%, Cc1cnc(NC(=O)c2ccccn2)s1 59.5%, O=C(Nc1nc2ccccc2s1)c1ccc2c(c1)OCO2 79.6%, CCc1ccc2oc(-c3ccc(N)cc3)nc2c1 75.2%, CCOC(=O)C1=C(c2ccc(OC)cc2)C(=O)c2ccccc2C1=O 99.6%, COc1cccc2cc(C(N)=O)/c(=N\NC(=O)c3ccccc3)oc12 72.2%, N#C[C@@H]1[C@H](c2ccc(C#Cc3ccccc3F)cc2)[C@H](CO)N1C(=O)C1CCCCC1 74.8%, O=C(COC(=O)c1ccccc1)c1ccc2c(c1)OCCO2 66.7%, Cc1ccc(N/C=C/C(=O)c2ccccc2)cc1C 74.5%, Cc1ccc2nc(-c3ccc(Br)cc3)cn2c1 96.2%, COc1ccc(-c2csc(Nc3ccccn3)n2)cc1 78.5%, O=C(O)c1cccc(NC(=S)N/N=C/c2c[nH]c3ccccc23)c1 75.5%, CN(C)CCNC(=O)c1ccc(Cl)c2cc3ccccc3nc12 86.6%, N#C[C@@H]1[C@H](c2ccc(C#CC3CCCCC3)cc2)[C@@H](CO)N1S(=O)(=O)c1ccccc1 61.9%, COc1cccc2c1C(=O)c1c(O)c3c(c(O)c1C2=O)CC(O)(C(C)=NNC(=O)c1ccc(Cl)c(Cl)c1)CC3OC1CC(N)C(O)C(C)O1 (centres undefined) 96.4%
